This passage reports growth results from PubChem BioAssay (NCI).

Holding throughout (test): NCI-60 one-dose screen, 48 h (100 = growth as untreated, 0 = no growth, -100 = all killed)
Common to all, as to settings: 10 µM unless noted

The subject of assay [1] is SK-MEL-2 melanoma.
The test system of assay [2] is EKVX NSCLC.
Assay [3] has as its system SN12C renal.
In assay [4] the test system is UO-31 renal.
Assay [5] deals with TK-10 renal.
Assay [6] concerns ACHN renal.
Assay [7] deals with CAKI-1 renal.
Assay [8] has as its system A498 renal.
Assay [9] deals with CCRF-CEM leukemia.
Assay [10] has as its system RPMI-8226 leukemia.
Assay [11] has as its system OVCAR-8 ovarian.
Assay [12] relates to OVCAR-5 ovarian.
Assay [13] relates to OVCAR-4 ovarian.
Assay [14] concerns SK-OV-3 ovarian.
Assay [15] has as its system IGROV1 ovarian.
The test system of assay [16] is OVCAR-3 ovarian.
The subject of assay [17] is HS 578T breast.
Assay [18] deals with NCI/ADR-RES ovarian.
In assay [19] the test system is MOLT-4 leukemia.
The test system of assay [20] is SR leukemia.

The panel holds about 83,000 compounds, 20% with a hit somewhere; the sample as a whole holds those more often.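 Treatment: one concentration, 48 hours, 96-well format. Scoring: percent growth, with anything below 10 considered active.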 Values without a mark were called inactive. Active and inactive are the calls of the source.

`COc1cc2nc(N3CCCC3)nc(Nc3ccccc3)c2cc1OC`: the growth was -52.5% (active) in assay [1]; 28.3% in assay [2]; -53.5% (active) in [3]; -53.5% (active) in [4]; 16.5% in assay [5]; -11.2% (active) in [6]. The growth in [7] is -19% (active); in assay [8], 40.6%; in assay [9], -11.4% (active); in assay [10], -19.8% (active); in assay [11], -30.1% (active); in assay [12], -40.5% (active). Moreover, the growth is 25.1% in assay [13]; 48.5% in assay [14]; 23.3% in assay [15]; -70.4% (active) in assay [16]; -24.2% (active) in assay [17]; 18.4% in assay [18].
Consider `Nc1n[nH]c2cc(F)c([C@@H]3Nc4ccc5[nH]ncc5c4[C@H]4C5CCC(C5)[C@@H]34)cc12` (some centres undefined), for which the growth in assay [1] was 26.2%; in assay [2], 47.2%; in assay [3], 33.5%; in assay [4] it was 38.6%; in [5], 52.5%; in [6] it was 21.1%. For the same compound, the growth in assay [7] is 9.87% (active); in [9] it was 16.6%; in assay [19] it was 16.1%; in assay [20] it was 9.53% (active); in [10], 32.1%; in assay [11] it was 19.5%. The growth was 30.1% in assay [12]; 32.1% in assay [13]; 20.6% in assay [14]; 15% in [15]; 12.9% in assay [16]; -4.82% (active) in assay [17]. The growth in [18] was -26.9% (active).
Turning to `CC(C)(O)c1cn(CCCCN2C(=O)C(=O)c3ccccc32)nn1`, the growth was 101% in [1]; 93.7% in assay [2]; 102% in [3]; 82.7% in assay [4]; 108% in assay [5]; 104% in assay [6]. The growth was 93.9% in assay [7]; 71.7% in assay [8]; 101% in assay [9]; 95.9% in assay [10]; 102% in [11]; 96.4% in [12]. Further, the growth is 96.5% in assay [13]; 95.7% in assay [14]; 102% in [15]; 109% in assay [16]; 99.6% in assay [17]; 99.9% in assay [18].
Regarding `CCCCn1c(-c2ccc(C(=O)O/N=C(\N)c3ccc4ccccc4c3)cc2)nc(-c2ccccc2)c1-c1ccccc1`, the growth is 96.4% in assay [1]; 75.7% in assay [2]; 63.5% in [3]; -24.1% (active) in assay [4]; 86.2% in assay [5]; -72.7% (active) in [6]. Besides, the growth in [7] was 32.3%; in assay [9], 40.8%; in [19], 62.8%; in assay [20] it was 12.1%; in assay [10], 67.3%; in assay [11], 72.2%. Further, the growth was 79.1% in [12]; 55.5% in [13]; 99% in assay [14]; -61.9% (active) in [15]; 71.7% in [16]; 57.9% in assay [17]. Also, the growth in [18] is 30.9%.
Take `O=C1c2ccccc2C(=O)c2c1ccc1[nH]c(-c3cccs3)nc21`: the growth in assay [1] is 107%; in [2], 71.7%; in assay [3], 73.4%; in assay [4], 58.6%; in assay [5], 87.3%; in assay [6], 66.5%. The growth in assay [7] was 82%; in [8], 96.5%; in assay [9], 88.4%; in assay [20], 37.4%; in [10] it was 63.7%; in assay [11], 81.5%. Also, the growth in [12] is 88.5%; in assay [13] it was 102%; in [14], 107%; in assay [15], 89.7%; in assay [16], 82.8%; in assay [17] it was 99.2%. For the same compound, the growth in assay [18] is 78.7%.
For `CC(C)(C)c1cc(/C=N\NC(=O)/C=C/C=C/c2ccc3c(c2)OCO3)c(O)c(C(C)(C)C)c1`, the growth was 89% in assay [1]; 75% in assay [2]; 87.6% in assay [3]; 55.1% in assay [4]; 96% in [5]; 75.9% in assay [6]. The growth in assay [7] was 71.9%; in assay [9] it was 55.7%; in [19] it was 74.7%; in [20] it was 6.69% (active); in assay [10], 80.6%; in assay [11], 75.3%. The growth in assay [12] was 89.3%; in assay [13] it was 34.8%; in assay [14] it was 100%; in [15], 70.3%; in [16] it was 75.6%; in assay [17], 13.6%. Also, the growth in [18] was 66.1%.
Consider `COc1ccc(-c2n[nH]nc2-c2csc3ccccc23)cc1OC`, for which the growth in assay [1] is 15%; in assay [2] it was 45.8%; in assay [3] it was 34%; in [4], 35.1%; in assay [5], 53.2%; in [6], 37.7%. Besides, the growth was 23.2% in assay [7]; 1.02% (active) in [8]; 22.8% in [9]; 21.3% in assay [20]; 34.8% in [10]; 36.9% in assay [11]. The growth in [12] was 66.2%; in assay [13] it was 49%; in [14], 14.2%; in assay [15] it was 48.8%; in assay [16] it was 11.9%; in assay [18], 13.5%.
With `COc1ccc(/C=C/c2nc(-c3n[nH]c(=O)n3-c3ccccc3)c3ccccc3n2)cc1`, the growth in assay [1] is 99.2%; in assay [2], 94.6%; in [3], 91.5%; in assay [4], 79.8%; in [5], 108%; in [6], 102%. The growth is 84% in assay [7]; 90% in [9]; 95% in [19]; 92.6% in [20]; 89.6% in assay [10]; 98.9% in assay [11]. The growth in assay [12] was 96.1%; in assay [13], 91.4%; in assay [14], 94.8%; in [15] it was 99.1%; in [16], 101%; in assay [17], 100%. The growth in assay [18] is 100%.
